Results filed as inconclusive are left out. Unmarked numbers belong to inactive results. The call rests on the fitted dose curve; in most records, active means well fitted inhibition curve with a large enough effect; inconclusive means small, poorly fitted or top-dose-only effect; inactive means flat fitted curve, though single readings scatter. Square brackets hold non-standard residues; d marks the D form. Peptide text beside a SMILES is read from it. Hyp = O=C(O)[CH]1C[CH](O)CN1; Phe(ol) = N[CH](CO)Cc1ccccc1; Iva = CC[C](C)(N)C(=O)O; Aib = CC(C)(N)C(=O)O

In the test the target is Aldehyde dehydrogenase, mitochondrial (Homo sapiens) (UniProt P05091). The experiment in a line: qHTS for Inhibitors of the Aldehyde Dehydrogenase Family (ALDH2) Primary screen (AID 2061308).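 Further: plate controls were vehicle for no effect and reference inhibitor for full effect; nearly all actives have a fitted effect of over 55% in size.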 Particulars: ALDH2 enzyme inhibition qHTS, 1536-well; series mostly up to 56 µM; activity change, negative = inhibition: at the top concentration.
Turning to `COc1cc(O)cc(C)c1C(=O)O[C@@H]1[C@H](O)[C@@H](CO)O[C@H]1n1ccc(=O)[nH]c1=O`, the “activity change, negative = inhibition” value is -6.2% [at 28 µM]. For the compound `C=CC(C)(O)CC/C=C(\C)C(=O)O[C@@H]1[C@@H](O)[C@H](OC(C)(C=C)CC/C=C(\C)C(=O)O[C@@H]2O[C@H](CO)[C@@H](O)[C@H](O)[C@H]2O)O[C@H](CO)[C@H]1OC(=O)/C(C)=C/CCC(C)(O)C=C` (stereo not given in full), the “activity change, negative = inhibition” value is 2.79% [at 16.9 µM]. Turning to `CCC(C)(NC(=O)C(CCC(N)=O)NC(=O)C1CC(O)CN1C(=O)C(C)(C)NC(=O)C(C)(C)NC(=O)C(CC(C)C)NC(=O)CNC(=O)C(NC(=O)C(C)(C)NC(=O)C(C)(C)NC(=O)C(C)(C)NC(=O)C(Cc1ccccc1)NC(C)=O)C(C)C)C(=O)N1CC(O)CC1C(=O)NC(C)(C)C(=O)NC(CO)Cc1ccccc1` (stereo not given) (Ac-F[Aib][Aib][Aib]VGL[Aib][Aib][Hyp]Q[Iva][Hyp][Aib][Phe(ol)]; configuration not given here), the activity change, negative = inhibition was -9.83% [at 11.2 µM]. On to `O=C(N/N=C/c1ccc(O)c(O)c1)c1cc2ccccc2cc1O`, for which the “activity change, negative = inhibition” value was -5.87% [at 16.9 µM]. The figure for `COC(=O)C1C(O)CCC2CN3CCc4c([nH]c5ccccc45)C3CC21` (stereo not given) is -1.13%; for `C[C@@H]1O[C@@H](O[C@H]2[C@H](O[C@H]3[C@H](O[C@H]4CC[C@@]5(CO)C(CC[C@]6(C)C5CC=C5C7CC(C)(C)C[C@@H](O)[C@]7(C)CC[C@]56C)C4(C)C)O[C@H](C(=O)O)[C@@H](O)[C@@H]3O)OC[C@@H](O)[C@@H]2O)[C@H](O)[C@H](O)[C@H]1O` (stereo not given in full) it is -7.5% [at 16.9 µM]; for `COc1c2c(c(C)c3c1C(=O)OC3)OC1(C)CC(O)C34OC(O)(CCC3(C)C1C2)OC4(C)C` (stereo not given) it is 2.2% [at 28 µM]. Take `O=C(Nc1ccccc1C(=O)Nc1ccc(CCO)cc1)c1ccc([N+](=O)[O-])cc1`: the “activity change, negative = inhibition” value was 7.88%. With `CCNc1nc(Nc2cc(F)c(C(=O)N3CCOCC3)cc2OC)ncc1C(F)(F)F`, the “activity change, negative = inhibition” value was 1.09%. Take `Fc1ccc(N2CCCCC2)c(NC(=S)c2ccncc2)c1`: the “activity change, negative = inhibition” value was -0.681%. With `CCCC(CCC)C(=O)NCc1ccc2c(cnn2-c2ccccc2OC)c1` the figure was -9.97%; with `O=C1NC(Cc2ccccc2)C(=O)N2CCCC12` (stereo not given), -0.988%; with `CC(C)c1ccc2c(c1)[C@H](O)CC1[C@@](C)(C(=O)O)CCC[C@]21C` (stereo not given in full), -13.7%. As for `CC(C)CC(=O)OC[C@H]1O[C@@](COC(=O)CC(C)C)(O[C@H]2O[C@H](CO)[C@@H](O)[C@H](O)[C@H]2O)[C@@H](OC(=O)CC(C)C)[C@@H]1OC(=O)CC(C)C`, the “activity change, negative = inhibition” value is 15.8% [at 16.9 µM].

`C=C(C)C(C)C1OC23CC4(CO2)C(CCC2C5(C)CCC(OC6OCC(O)C(OC7OC(CO)C(O)C(OC8OCC(O)C(O)C8O)C7O)C6OC6OC(CO)C(O)C6O)C(C)(C)C5CCC24C)C3C(C)(O)C1OC(C)=O` (stereo not given): the “activity change, negative = inhibition” value is 10.3% [at 16.9 µM]. As to `Nc1nc(-n2cc(C(=O)O)c(=O)c3cc(F)c(N4CC(O)C4)c(Cl)c32)c(F)cc1F`, the “activity change, negative = inhibition” value was -2.94%. With `Nc1c(S(=O)(=O)c2ccccc2)c2nc3ccccc3nc2n1-c1ccc(F)cc1` the figure was 7.83%; with `COc1cccc(C)c1C(=O)O[C@@H]1C[C@H](O[C@H]2[C@H](O)C[C@H](O[C@@H]3CCC[C@H]4[C@H]3C=C[C@@H]3CCCC/C=C/[C@H]5C=C(C(=O)O)[C@@H](C)C[C@@]56OC(=O)C(=C6O)OC(=O)[C@@]34C)O[C@@H]2C)O[C@H](C)[C@H]1O`, -2.01% [at 16.9 µM]; with `Cc1nc(NC(=O)N2CCC[C@H]2C(N)=O)sc1-c1ccnc(C(C)(C)C(F)(F)F)c1`, -0.441%. In the case of `CCC[C@@H]1O[C@@H]2C[C@H]3[C@@H]4CCC5=CC(=O)C=C[C@]5(C)[C@H]4[C@@H](O)C[C@]3(C)[C@]2(C(=O)CO)O1`, the “activity change, negative = inhibition” value is 2.93%. The figure for `CC(=O)C12OC(C)(C)OC1CC1C3CCC4=CC(=O)C=CC4(C)C3(F)C(O)CC12C` (stereo not given) is 0.678%; for `CC1(C)CC[C@]2(C(=O)O[C@@H]3O[C@H](CO)[C@@H](O)[C@H](O)[C@H]3O)CC[C@]3(C)C(=CCC4[C@@]5(C)CC[C@H](O[C@@H]6O[C@H](C(=O)O)[C@@H](O)[C@H](O)[C@H]6O)C(C)(C)C5CC[C@]43C)C2C1` (stereo not given in full) it is -0.612% [at 16.9 µM]; for `C=C(C)C1CC[C@]2(C(=O)O)CC[C@]3(C(=O)O)[C@H](CCC4[C@@]5(C)CC[C@H](O)C(C)(C)C5CC[C@]43C)C12` (stereo not given in full) it is -9.06% [at 28 µM]. On to `C=C1CCC[C@]2(C)CC[C@@](O)(C(=C)C(=O)O)C[C@@H]12`, for which the “activity change, negative = inhibition” value is -21.9%. For `CC(C)c1ccc2c(c1)C(=O)CC1C(C)(C(=O)O)CCCC21C` (stereo not given), the “activity change, negative = inhibition” value is -2.06%.

Consider `CC(=O)N[C@@H](CCCCN)C(=O)N(C)[C@@H](CC(C)C)C(=O)N[C@H](C(=O)N(C)[C@@H](Cc1ccccc1)C(=O)N[C@H](Cc1ccccc1)C(N)=O)C(C)C`, for which the activity change, negative = inhibition was 0.957% [at 5.59 µM]. With `Cn1cc(-c2ccc3nnc(Sc4ccc5nn(C)cc5c4)n3n2)cn1` the figure was 1.52%; with `O=C(OCC12OC1C=CC(OC(=O)c1ccccc1)C2O)c1ccccc1` (stereo not given), 3.14%; with `CCCCC1CCC(c2nc(-c3ccncc3)no2)CC1` (stereo not given), -26.5%. Consider `CC(=O)O[C@@H]1CC[C@@]2(C)[C@H](CC[C@@H]3[C@@H]2C[C@H](OC(C)=O)[C@]2(C)[C@@H](C(C)=O)CC[C@@H]32)C1`, for which the “activity change, negative = inhibition” value was -1.85%.

On to `C/C=C/C=C/C=C/C(=O)N(C)C(C(=O)NC(C)C(=O)N1CCCC1C(N)=O)C(C)C` (stereo not given), for which the “activity change, negative = inhibition” value is -12.5% [at 28 µM]. In the case of `C=C1C(=O)O[C@@H]2/C=C(\C)CC/C=C(\C)CC[C@@H]12`, the “activity change, negative = inhibition” value was 4.72%. With `COc1cc(C(O)C(CO)Oc2ccc(CCCO[C@@H]3O[C@@H](C)[C@H](O)[C@@H](O)[C@H]3O)cc2OC)ccc1O` (stereo not given in full) the figure was -5.04% [at 28 µM]. As for `CC1(C)CC[C@]2(C(=O)O)[C@H](O)C[C@]3(C)C(=CCC4[C@@]5(C)CC[C@H](O[C@@H]6O[C@H](CO[C@@H]7OC[C@H](O)[C@H](O)[C@H]7O[C@@H]7OC[C@@H](O)[C@H](O)[C@H]7O)[C@@H](O)[C@H](O)[C@H]6O[C@@H]6O[C@H](CO)[C@@H](O)[C@H](O)[C@H]6O)C(C)(C)C5CC[C@]43C)[C@@H]2C1` (stereo not given in full), the “activity change, negative = inhibition” value is 9.5% [at 16.9 µM]. As to `CC1(C)CCC2(C(=O)OC3OC(CO)C(O)C(O)C3O)CCC3(C)C(=CCC4C5(C)CCC(OC6OC(C(=O)O)C(OC7OC(CO)C(O)C(O)C7O)C(OC7OC(CO)C(O)C(O)C7O)C6O)C(C)(C)C5CCC43C)C2C1` (stereo not given), the “activity change, negative = inhibition” value is 0.179% [at 16.9 µM]. With `C=C1C(=O)OC2CC(C)C(CCC(C)=O)=CCC12` (stereo not given), the “activity change, negative = inhibition” value is 2.49%.

As to `Fc1ccc(-c2c3cccc(C(F)(F)F)c3nn2Cc2ccc(F)cc2Cl)cc1`, the “activity change, negative = inhibition” value is -3.23%. With `CC(=O)O[C@@H]1[C@@H](O)[C@H](C)O[C@@H](O[C@H]2[C@@H]3C=CO[C@@H](O[C@@H]4O[C@H](CO)[C@@H](O)[C@H](O)[C@H]4OC(C)=O)[C@@H]3[C@@]3(CO)O[C@@H]23)[C@@H]1OC(=O)/C=C/c1ccc(O)cc1` the figure was 12.2% [at 16.9 µM]; with `C=C1C(O)CC2C(C(=O)O)=COC(O[C@@H]3O[C@H](COC(=O)c4ccc(O)cc4)[C@@H](O)[C@H](O)[C@H]3O)C12` (stereo not given in full), 10.4% [at 28 µM].

As for `C=C[C@@]12COC(=O)C(=C)[C@@H]1[C@@H](O)[C@H](C(=C)C(=O)OC)[C@@H](O)C2`, the “activity change, negative = inhibition” value was 9.16%.

For the origin of these results see PubChem BioAssay (NCATS).
